Consider 39 compounds from PubChem BioAssay (EPA / NIEHS).

A structure can be active in one record and inactive in another. Active and inactive are the calls of the source. The calls were made as follows: active = hit-call score of the fitted dose curve at least 0.9, where 1 is the maximum; inactive = score below 0.9.

Read-out in this assay: CD38, CD38 (gene 952)
The assay can be described thus: BSK_SAg_CD38: BioMAP Diversity Plus: SAg Assay for CD38 Biomarker Activity (AID 2283087). Conditions: primary human HUVEC with PBMC; actives raise or lower the signal. As for the experimental part: BSK_SAg is a cell-based, multiplexed-readout assay that uses umbilical vein endothelium and peripheral blood mononuclear cells, a human vascular primary cell co-culture, with measurements taken at 24 hours after chemical dosing in a 96-well plate.BSK_SAg_CD38 is one of 10 assay component(s) measured or calculated from the BSK_SAg assay. It is designed to make measurements of enzyme-linked immunosorbent assay, a form of binding reporter, as detected with fluorescence intensity signals by Enzyme-linked immunosorbent assay technology.Data from the assay component BSK_SAg_CD38 was analyzed into 1 assay endpoint. This assay endpoint, BSK_SAg_CD38, was analyzed with bidirectional fitting relative to DMSO as the negative control and baseline of activity. Using a type of binding reporter, gain or loss-of-signal activity can be used to understand changes in the signaling as they relate to the gene CD38. Furthermore, this assay endpoint can be referred to as a primary readout, because this assay has produced multiple assay endpoints where this one serves a signaling function. To generalize the intended target to other relatable targets, this assay endpoint is annotated to the cytokine intended target family, where the subfamily is other cytokine.
The levels of cell surface (or secreted, indicated by the prefix "s") biomarker endpoints were measured by ELISA. Overt cytotoxicity to cells in confluent adherent cultures (all systems other than the BT system) was assessed by measuring total protein levels using sulforhodamine B (SRB) staining in parallel cultures at the time of biomarker measurements, indicated as SRB endpoints. For proliferation assays for adherent cell types, individual cell types are cultured at sub-confluence and relative cell numbers quantified by SRB staining at time points optimized for each system (48 h: 3C and CASM3C systems; 72 h: BT and HDF3CGF systems; 96 h: SAg system). SRB was performed by staining cells with 0.1% SRB after fixation with 10% TCA and reading wells at 560 nm.Viability and proliferation of PBMC (T cells) was quantified by Alamar Blue reduction for the SAg and BT systems. For PBMC viability (referred to as PBMC Cytotoxicity within the assay endpoint names), cells were plated (75,000/well in a 96-well plate) and then chemical samples added for 1 h before addition of activators, SEB and TSST-1 (20 ng/mL final concentration each). Cells were incubated for 90 h. Then, Alamar Blue (20 uL/well) (Invitrogen, Cat DAL1100) was added for 6 h, and the plates were read with a fluorescence microplate reader at 546/580 nm (excitation/emission). For PBMC proliferation, cells were plated and activated as above but incubated for only 16 h prior to addition of Alamar Blue. Plates were read after 6 h.
With `O=C(O)c1cc(N=Nc2ccc(S(=O)(=O)Nc3ccccn3)cc2)ccc1O`, the result was inactive.
Still for that read-out and setting: to `COc1ccc(-n2nc(C(F)F)cc2-c2ccc(S(C)=O)cc2)cc1` (stereo not given) belongs “inactive”.
A word on the AC50: it is the concentration giving half of the maximal activity seen. `O=P(OC(CCl)CCl)(OC(CCl)CCl)OC(CCl)CCl`: the half-maximal activity concentration (AC50) is 30 µM (active).
Regarding `CCOc1cccc(-n2cc(C(=O)N3CCN(c4cc(C(=O)O)c5ccccc5c4)CC3)nc2-c2ccc(C)cc2)c1`, the half-maximal activity concentration (AC50) was 28.2 µM (active).
Turning to `O=C(CCCCCCCCc1cccnc1)N1CCC(C=C(c2ccccc2)c2ccccc2)CC1`, the half-maximal activity concentration (AC50) was 8.97 µM (active).
`CCOC(=O)c1ccc(C2CCC(NC[C@H](O)COc3ccc(O)c(NS(C)(=O)=O)c3)CC2)cc1` (stereo not given in full): the half-maximal activity concentration (AC50) was 32.4 µM (active).
`C[C@](N)(Cc1ccc(O)c(O)c1)C(=O)O`: the result was inactive.
Turning to `C=CC(=C)CCC=C(C)C`, the outcome was inactive.
For the compound `CC(O)CN(CCN(CC(C)O)CC(C)O)CC(C)O` (stereo not given), the result was inactive.
Still for that read-out and setting: to `C1N2CN3CN1CN(C2)C3` belongs “inactive”; to `CCOC(=O)CC(CC(=O)OCC)(OC(C)=O)C(=O)OCC`, “inactive”; to `CC(C)=CCCC(C)CCO` (stereo not given), “inactive”.
Regarding `O=C(O)c1cccc(N(Cc2cccnc2)c2ccc(OC(F)F)c(OC(F)F)c2)c1`, the AC50 is 3.61 µM (active).
Turning to `CC(=O)c1ccc2c(c1)[C@H](NC(=O)c1ccc(F)cc1)[C@@H](O)C(C)(C)O2`, the result was inactive.
For the compound `CNS(=O)(=O)c1cc(C(=O)N2CCC(CCN3C4CCC3CC(n3c(C)nc5ccccc53)C4)(c3cccc(F)c3)CC2)c(Cl)cc1F` (stereo not given), the half-maximal activity concentration (AC50) is 28.9 µM (active).
Consider `CCN(C(=O)c1cc(C)cc(OC[C@H](C)Nc2ccncc2)c1)C(C)C`, for which the outcome was inactive.
`CC(C)=CCCC(C)=CC=O`: the result was inactive.
Still for that read-out and setting: with `O=C(O)CC(O)C(=O)O` (stereo not given) the entry was “inactive”; with `Cc1ccc(C)c(O)c1`, “inactive”.
`Cc1[nH]cnc1C[C@H]1CCc2c(C)c3ccccc3n2C1=O`: the AC50 is 31.2 µM (active).
As for `CCCCC(CC)COC(=O)CCCCCCCCC(=O)OCC(CC)CCCC` (stereo not given), the result was inactive.
The same measure, in the same setting: to `CN(C)c1ccc(Cc2ccc(N(C)C)cc2)cc1` belongs “inactive”.
`COC(=O)c1c(Cl)c(Cl)c(C(=O)OC)c(Cl)c1Cl`: the result was inactive.
On the same count and under the same terms, with `O=c1[nH]c2ccc(S(=O)CCN3CCC(Cc4ccc(F)cc4)CC3)cc2o1` (stereo not given) the entry was “inactive”; with `CC(C)CCO`, “inactive”.
Regarding `CC(C)c1cccc(C(C)C)c1N1C(=O)c2ccc(O)cc2C1=O`, the concentration at half-maximal activity (AC50) was 13.6 µM (active).
For `Cn1cnc([N+](=O)[O-])c1Sc1ncnc2nc[nH]c12`, the AC50 is 12.1 µM (active) and the result was inactive.
Take `CN(C)c1ccc(N=NS(=O)(=O)O)cc1`: the outcome was inactive.
Consider `Cc1c(-c2cccnc2)c2ccccc2n1CCCCC(=O)O`, for which the outcome was inactive.
`Clc1nc(Cl)c(Cl)c(Cl)c1Cl`: the AC50 is 34.4 µM (active).
Regarding `O=c1n(CC2CO2)c(=O)n(CC2CO2)c(=O)n1CC1CO1` (stereo not given), the concentration at half-maximal activity (AC50) was 18.5 µM (active).
With `O=C1OC(=O)C2C3C=CC(C3)C12` (stereo not given), the result was inactive.
Consider `CCCCCCc1ccc(O)cc1O`, for which the half-maximal activity concentration (AC50) is 33 µM (active).
As to `C=CCCCCCCCCC(=O)O`, the result was inactive.
In the case of `Cc1ccc(S(=O)(=O)O)cc1C`, the result was inactive.
`CC(C)=CCC/C(C)=C/CO`: the outcome was inactive.
For `CCOC(=O)COc1ccc2c(c1)CC(NCC(O)c1cccc(Cl)c1)CC2` (stereo not given), the AC50 was 29.2 µM (active).
In the case of `CC(C)CCCCCCOC(=O)c1ccc(C(=O)OCCCCCCC(C)C)c(C(=O)OCCCCCCC(C)C)c1`, the result was inactive.
Consider `Nc1ccc(Nc2ccccc2)cc1`, for which the AC50 was 3.97 µM (active).
